# Experimental data reported in PubChem BioAssay (NCI).
# This is part of a sample that, as a whole, favours compounds with a hit. Of some 79,000 tested, about 15% had one in any assay. Values without a mark were called inactive. Active and inactive are the calls of the source. Rule as the data show it: active = growth inhibition above about 70%; inactive = the rest.
# How the values were obtained:
# [1] = NCI Yeast Anticancer Drug Screen. Data for the rad50 strain (AID 155);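 also: 0% = growth of vehicle-only cultures of the same strain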; conditions: S. cerevisiae rad50 strain growth inhibition, active compounds read high
# Procedure, shortened: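 Relative growth inhibition (compound vs vehicle) was measured in yeast with a defined repair-gene alteration.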
# [2] = NCI Yeast Anticancer Drug Screen. Data for the mec2-1 strain (AID 157); conditions: S. cerevisiae mec2-1 strain, active compounds read high
# Procedure, shortened: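 Test agents were screened against the mec2-1 yeast strain, with defined DNA repair or cell cycle alteration. Growth was scored as inhibition against vehicle-only controls.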
# [3] = NCI Yeast Anticancer Drug Screen. Data for the sgs1 mgt1 strain (AID 161);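 also: 0% = growth of cultures given vehicle only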; conditions: S. cerevisiae sgs1 mgt1 strain, active compounds read high
# Procedure, shortened: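 Genetically altered yeast, compound exposure, growth inhibition relative to vehicle.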
# [4] = NCI Yeast Anticancer Drug Screen. Data for the cln2 rad14 strain (AID 165);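 also: 0% = growth equal to vehicle treated cultures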; conditions: S. cerevisiae cln2 rad14 strain, active compounds read high
# Procedure, shortened: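 Growth of compound-exposed yeast (cln2 rad14 genotype) measured and expressed as inhibition relative to vehicle.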
# [5] = NCI Yeast Anticancer Drug Screen. Data for the bub3 strain (AID 167); conditions: S. cerevisiae bub3 mutant strain, active compounds read high
# Procedure, shortened: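 Screening used yeast with an engineered genetic alteration affecting cell cycle control. Compound-exposed cultures were compared with vehicle cultures, and reduced growth was taken as inhibition.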
# [6] = NCI Yeast Anticancer Drug Screen. Data for the mlh1 rad18 strain (AID 175); conditions: S. cerevisiae mlh1 rad18 strain growth inhibition, active compounds read high
# Procedure, shortened: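 In this whole-cell yeast screen, a strain with altered DNA damage repair is challenged with compound, and its growth is measured against matched vehicle-treated controls.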
# [7] = at 5.0 µM (retest, dose inferred, filed as 0.5)
# [8] = at 50.0 µM (retest, dose inferred, filed as 5.0)
SMILES,"growth inhibition [1, 7]","growth inhibition [1, 8]",growth inhibition ([1]; at 50.0 µM),"growth inhibition [2, 7]","growth inhibition [2, 8]",growth inhibition ([2]; at 50.0 µM),"growth inhibition [3, 7]","growth inhibition [3, 8]",growth inhibition ([3]; at 50.0 µM),"growth inhibition [4, 7] [%]","growth inhibition [4, 8]",growth inhibition ([4]; at 50.0 µM),"growth inhibition [5, 7]","growth inhibition [5, 8]",growth inhibition ([5]; at 50.0 µM),"growth inhibition [6, 7]","growth inhibition [6, 8]",growth inhibition ([6]; at 50.0 µM)
Cc1ccccc1C(CC(=O)O)C(C)c1ccccc1 (configuration not stated),14%,53%,20.5%,18%,53%,88.8% (active),9%,66%,77.9% (active),13,60%,73.2% (active),32%,80% (active),97.2% (active),12%,45%,86.2% (active)
NNC(=O)N/N=C(/CC1(O)C(=O)Nc2ccc(Br)cc21)c1ccccc1 (configuration not stated),-1%,83% (active),88.3% (active),1%,66%,83.8% (active),-2%,86% (active),89.6% (active),-5,48%,10.2%,8%,91% (active),81.3% (active),0%,71% (active),93.7% (active)
CCOC(=O)C(Br)c1nc2ccccc2[nH]c1=O (configuration not stated),2%,73% (active),68.3%,-10%,81% (active),74.2% (active),2%,96% (active),49.1%,2,49%,28.7%,-7%,86% (active),81.6% (active),-5%,98% (active),92.2% (active)
Cc1ccc(S(=O)(=O)CC2(Br)CCc3ccccc3C2=O)cc1 (configuration not stated),39%,71% (active),74.8% (active),31%,15%,62.5%,40%,74% (active),75.3% (active),1,18%,38.6%,12%,60%,42.5%,23%,48%,54.8%
CC(=O)OCC1OC(OC2C=C(O[Si](C)(C)C)C[C@H]3C(=O)C=CC(=O)[C@@H]23)C(OC(C)=O)C(OC(C)=O)C1OC(C)=O (some centres not stated),6%,96% (active),58.6%,1%,98% (active),59.2%,2%,98% (active),31.4%,2,88% (active),4.5%,3%,93% (active),15.1%,3%,97% (active),54.6%
O=C(c1ccccc1)C(c1ccccc1)C1(O)C(=O)Nc2c(Cl)cc(Cl)cc21 (configuration not stated),13%,13%,92.8% (active),-6%,-6%,93.3% (active),-18%,-18%,92% (active),-6,-6%,87% (active),-5%,-5%,93.2% (active),0%,0%,92.2% (active)
CCOC(=O)C(NS(=O)(=O)c1ccccc1)(C(F)(F)F)P(=O)(OCC(C)C)OCC(C)C (configuration not stated),4%,-2%,98.5% (active),8%,-2%,96.1% (active),-7%,-3%,96.2% (active),2,13%,97.3% (active),4%,0%,96.2% (active),0%,17%,98% (active)
Cc1cccc2c1NC(c1c(C)[nH]c3ccccc13)C2 (configuration not stated),1%,10%,28.8%,-1%,5%,25.3%,-4%,8%,27.2%,0,-2%,30.4%,-3%,17%,30.1%,-3%,-22%,67.2%
C#CCN(N=O)C(=O)NCCCC(NC(C)=O)C(=O)NCc1ccccc1 (configuration not stated),-4%,19%,78.9% (active),-26%,-10%,-5.35%,3%,36%,43.6%,-8,12%,27.1%,6%,26%,-13.6%,-2%,42%,25.8%
O=C(CC1(O)C(=O)Nc2c(Cl)cccc21)c1ccc(Cl)cc1 (configuration not stated),9%,45%,18.6%,8%,29%,20.8%,-19%,36%,33.8%,17,71% (active),19.4%,10%,72% (active),19.4%,-7%,54%,28.3%
N=C(N)Cc1ccc(NC(=O)c2ccc(C(=O)Nc3ccc(CC(=N)N)cc3)cc2)cc1,3%,-8%,21.4%,2%,14%,34.2%,-11%,-21%,78.4% (active),-7,-16%,14.7%,-3%,-11%,56.3%,2%,-49%,27.9%
Nc1nc(-c2cccnc2)nc(N)c1N=O,7%,82% (active),61.4%,15%,79% (active),79.2% (active),15%,88% (active),70.6% (active),1,90% (active),66.5%,36%,92% (active),91.1% (active),25%,94% (active),79.1% (active)
COc1cc2c(Cc3ccc(OC)c(OC)c3)[n+](Cc3ccccc3)ccc2cc1NCc1ccccc1,90% (active),98% (active),89% (active),90% (active),99% (active),92.2% (active),93% (active),99% (active),86% (active),65,98% (active),89.6% (active),92% (active),99% (active),81.1% (active),88% (active),99% (active),92.7% (active)
Cc1ccc(-c2c3nc(c(-c4ccc(C)cc4)c4ccc([nH]4)c(-c4ccc(C)cc4)c4nc(c(-c5ccncc5)c5ccc2[nH]5)C=C4)C=C3)cc1.Cc1ccc(-c2c3nc(c(-c4ccc(C)cc4)c4ccc([nH]4)c(-c4ccc(C)cc4)c4nc(c(-c5ccncc5)c5ccc2[nH]5)C=C4)C=C3)cc1.O=S(=O)([O-])C(F)(F)F.[Pt+2].c1ccc([PH+](CCC[PH+](c2ccccc2)c2ccccc2)c2ccccc2)cc1,19%,62%,48.8%,13%,42%,36.8%,13%,71% (active),50.4%,3,45%,-44.6%,10%,63%,38.8%,14%,60%,68.5%
N=c1ccc2c(c1)[nH]c1c3ccccc3[nH]c3cccc2c31,81% (active),98% (active),81.8% (active),27%,98% (active),84% (active),23%,98% (active),89.1% (active),21,98% (active),90% (active),18%,98% (active),88.3% (active),33%,97% (active),87% (active)
O=C1C(=O)c2cc(Cl)ccc2-c2ccc(Cl)cc21,20%,90% (active),91% (active),30%,95% (active),93.9% (active),33%,95% (active),94% (active),-4,94% (active),88.5% (active),56%,94% (active),86.6% (active),30%,95% (active),93.5% (active)
O=C1c2ccc(S(=O)(=O)O)cc2C(=O)c2ccc(S(=O)(=O)O)cc21,3%,23%,49.3%,-1%,21%,25.5%,5%,36%,47.5%,2,26%,-62.8%,1%,19%,55.4%,4%,31%,74% (active)
CC(C)=CCc1ccc(O)cc1,-24%,97% (active),-3.15%,5%,98% (active),25.1%,-13%,98% (active),-24.1%,5,96% (active),34.8%,-10%,99% (active),53.9%,1%,97% (active),1.75%
Cn1nc(-c2ccccc2NC(=O)C(F)(F)F)c(=O)n(C)c1=S,-3%,37%,56.9%,3%,21%,43.9%,14%,25%,50.5%,-3,14%,33.6%,4%,27%,27.7%,0%,34%,73.9% (active)
